Experimental data as given in PubChem BioAssay.

assay: yeast growth modulation, basal conditions, primary screen, YJM789 clinical isolate, OD600, 24 h (AID 1089);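 note: growth of clinical yeast isolate S. cerevisiae YJM 789 seeded 1000 cells per well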; details: S. cerevisiae YJM789 growth, higher = more signal, called active from +8 up or from −8 down
Note: test concentration not given here.

z-score, inactive:
COc1cc(NN2C(C(O)c3ccco3)C=CC3C(=O)N(c4ccccc4)C(=O)C32)cc(OC)c1OC (stereo not drawn) 0.602
C=CC[C@@]1(C(=O)NCCN2CCOCC2)N=C(c2ccc(OCCCO)cc2)O[C@@H]1c1ccccc1N=[N+]=[N-] 0.658
COC(=O)[C@@]1(Cc2ccccc2)[C@H]2c3cc(C(=O)N4CCCC4)n(Cc4ccc(S(C)(=O)=O)cc4)c3C[C@H]2CN1C(=O)c1ccccc1 0.527
C=CCNC(=O)[C@@H]1[C@H]2C(=O)O[C@H](c3ccccc3)[C@H](c3ccccc3)N2[C@H](c2ccc(O)cc2)[C@@]12C(=O)N(C(=O)OCCOC)c1ccc(C#CCNC(N)=O)cc12 -1.76
CCOC(=O)C1=CC[C@@H](c2ccccc2)N(S(=O)(=O)c2ccc(C)cc2)[C@H]1c1ccccc1C -0.602
C=CCNC(=O)[C@@H]1[C@H]2C(=O)O[C@H](c3ccccc3)[C@H](c3ccccc3)N2[C@H](c2ccc(O)cc2)[C@@]12C(=O)Nc1ccc(C#CCNC(N)=O)cc12 -0.358
O=C(NCCN1CCOCC1)[C@@H]1c2ccccc2C(=O)N(C2CCCCC2)[C@H]1c1ccc(CO)cc1 -0.166
CCCCCCc1nc(-c2cc(C)c(OC)c(C)c2)cc2c1[Si](C(C)C)(C(C)C)OC2 -0.389
C=CCNC(=O)[C@H]1[C@@H]2C(=O)O[C@@H](c3ccccc3)[C@@H](c3ccccc3)N2[C@@H](c2ccccc2OCCO)[C@]12C(=O)Nc1ccc(C#CCC(C(=O)OC)C(=O)OC)cc12 1.93
CC(=O)n1cc(C(O)C2C=CC3C(=O)N(c4ccccc4)C(=O)C3N2Nc2ccc([N+](=O)[O-])cc2)c2ccccc21 (stereo not drawn) -0.701

assay: fission yeast growth modulation, primary screen, strain 972, OD600, 24 h, no modulator (AID 1090);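 note: basal condition with compound alone and no growth modifier present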; details: S. pombe 972 growth, higher = more signal, called active from +8 up or from −8 down

z-score, inactive:
O=C1c2ccccc2[C@](Cc2ccccc2I)(C(=O)NCC(F)(F)F)[C@H](c2ccc(CO)cc2)N1Cc1ccccc1Cl -1.09
CCCC=C(CCC)[C@@H](NC(=O)c1cccs1)c1ccc(C(F)(F)F)cc1 -2.1
CCCCN1CC=CC23O[C@@H]4C=CCCOC(=O)C4[C@H]2C(=O)N(CCCCCCO)[C@@H]3C1=O (stereo partly drawn) -0.576
CCCCCN1CC=CC23O[C@@H]4C=CCCOC(=O)C4[C@H]2C(=O)N(CCCCCO)[C@@H]3C1=O (stereo partly drawn) -0.772
O=C(NC1CC1)[C@@H]1c2ccccc2C(=O)N(Cc2ccccc2Cl)[C@H]1c1ccc(CO)cc1 -2.52
COCCOC(=O)N1C(=O)[C@@]2(c3cc(C#CCC(C(=O)OC)C(=O)OC)ccc31)[C@H](C(=O)N1CCN(c3ncccn3)CC1)[C@H]1C(=O)O[C@H](c3ccccc3)[C@H](c3ccccc3)N1[C@@H]2c1ccccc1OCCO 1.33
CCCC[C@H]1OB(O)C[C@H]2C1=C(COC)Cn1c(=O)n(-c3ccccc3)c(=O)n12 0.19
Oc1ccc2cc[n+](Cc3sc4ccccc4c3Cl)cc2c1 -1.43
C=C[C@H](OC)[C@@H](OC(=O)Nc1ccc(OC)cc1)c1ccc(O)c(F)c1 -1.18
O=C1C2C=CC(C(O)c3cc(C(F)(F)F)cc(C(F)(F)F)c3)N(n3cnnc3)C2C(=O)N1Cc1ccccc1 (stereo not drawn) 0.685
CCC(CC)C(O)C1C=CC2C(=O)NC(=O)C2N1Nc1ccc(Cl)cc1Cl (stereo not drawn) -5.81
COc1cc(C(O)C2C=CC3C(=O)NC(=O)C3N2Nc2ccccn2)cc(OC)c1OC (stereo not drawn) 1.15
CC(C)C(CO)N1C(=O)[C@@H]2C3C(=O)OCCC/C=C\[C@H]3OC23C=CCN(CCN2CCOCC2)C(=O)[C@@H]13 (stereo partly drawn) -0.21
C=CCN1C(=O)[C@@]2(CC=C)N=C(c3ccc(OCCCO)cc3)O[C@H]2c2ccccc21 -4.72
COC(=O)[C@@]1(Cc2ccccc2)N=C(c2ccc(OCCCO)cc2)O[C@H]1c1ccccc1 -1.99
C=C(COC)/C(=C/C[C@@H](OC(=O)c1ccncc1)c1ccc(CO)o1)c1cc(C(=O)OC)ccc1OC -0.262
CN(C)CCCC[C@@H]1NC(=O)[C@H]2C[C@@H](C(=O)NCCCCCCN)[C@@H](c3ccc(O)cc3)N2C1=O -0.235
CO[C@H]1O[C@H](CO)[C@@H](OC(=O)Nc2ccc(Oc3ccccc3)cc2)[C@H](OC(=O)Nc2ccc3c(c2)OCO3)[C@H]1OC(=O)Nc1ccc2c(c1)OCO2 1.02
